Autofluor counter = compound fluorescence in toxin protease inhibitor counterscreen. compound autofluorescence counterscreen, microsphere flow cytometry; stronger effect = higher value. fluorescence intensity (no concentration beside the values). actives 3.1% (n = 360,000). AID 624483; in the data active means fluorescence intensity above about 16000; inconclusive means no clear call, values can overlap the other calls
BoNT-F LC inh = BoNT/F light chain protease inhibitors, primary screen, biochemical, flow cytometry, MLPCN library. Multiplex microsphere protease cleavage assay. Botulinum neurotoxin type F light chain protease (Clostridium botulinum). actives 0.22% (n = 360,000). inhibition, % at 10 µM; in the data active means inhibition above about 35%, passing the limit was not always enough; inconclusive means no clear call, values can overlap the other calls; further: plate controls were buffer without enzyme for full effect and enzyme alone for no effect
Anthrax LF inh2 = Bacillus anthracis LF protease inhibitors, primary screen, biochemical, multiplex microsphere, MLPCN library | inhibition, % at 10 µM | actives 0.12% (n = 360,000) | multiplex microsphere protease cleavage assay | Lethal factor (Bacillus anthracis), P15917 | AID 588501, 2011; further: plate controls were buffer without enzyme for full effect and enzyme alone for no effect
Target sequence (P15917 whole entry, looked up): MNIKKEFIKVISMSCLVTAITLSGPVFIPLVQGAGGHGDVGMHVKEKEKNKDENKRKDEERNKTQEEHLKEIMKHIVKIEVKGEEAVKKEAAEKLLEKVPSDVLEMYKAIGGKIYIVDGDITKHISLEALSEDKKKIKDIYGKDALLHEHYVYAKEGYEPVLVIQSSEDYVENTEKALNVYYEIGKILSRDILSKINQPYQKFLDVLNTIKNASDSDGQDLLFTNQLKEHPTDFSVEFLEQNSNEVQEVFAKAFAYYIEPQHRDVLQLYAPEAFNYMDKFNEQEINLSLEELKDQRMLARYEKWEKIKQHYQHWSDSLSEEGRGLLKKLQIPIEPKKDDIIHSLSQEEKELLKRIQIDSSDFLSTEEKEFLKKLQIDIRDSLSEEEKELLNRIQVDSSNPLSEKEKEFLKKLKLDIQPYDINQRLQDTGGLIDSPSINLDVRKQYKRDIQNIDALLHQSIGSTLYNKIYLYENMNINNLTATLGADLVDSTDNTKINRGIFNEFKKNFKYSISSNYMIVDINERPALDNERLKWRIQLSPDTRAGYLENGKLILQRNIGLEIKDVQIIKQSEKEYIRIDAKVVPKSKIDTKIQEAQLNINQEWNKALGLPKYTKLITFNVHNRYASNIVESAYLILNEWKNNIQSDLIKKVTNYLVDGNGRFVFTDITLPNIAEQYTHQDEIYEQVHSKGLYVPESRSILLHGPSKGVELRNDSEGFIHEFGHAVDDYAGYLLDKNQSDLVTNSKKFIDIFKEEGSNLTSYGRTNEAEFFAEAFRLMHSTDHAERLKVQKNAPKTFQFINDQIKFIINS
SSB-PriA inh = inhibitors of Klebsiella pneumoniae PriA binding to SSB C-terminal tail, primary screen, biochemical, AlphaScreen; PriA–SSB C-terminal tail interaction (Klebsiella pneumoniae); AlphaScreen SSBct-PriA binding, biotinylated peptide; inhibition, % at 33 µM; actives 0.6% (n = 430,000); AID 1272365, 2023; in the data active means inhibition mostly above about 37%, no sharp cut-off; inactive means mostly below about 20%;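 further: plate controls were negative control peptide for no effect and reference peptide for full effect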
BoNT A protease = BoNT/A light chain protease inhibitors, primary screen, biochemical, flow cytometry, MLPCN library; Botulinum neurotoxin type A light chain protease (Clostridium botulinum A str. ATCC 3502); multiplex microsphere protease substrate cleavage; inhibition, % at 10 µM; actives 0.17% (n = 360,000); AID 588499, 2011; further: plate controls were buffer without enzyme for full effect and enzyme alone for no effect
An asterisk follows results filed as active. Rows were chosen to be rich in hits. Some 3.1% of all compounds tested hit in one or more screens of this group. Unless noted, no stated cut-off is given here; in the data, active means inhibition above about 30%; inconclusive means no clear call, values can overlap the other calls; inactive means below that.

Screening CC1=C(C(=O)OCC(C)C)C(c2ccsc2)NC(=O)N1 (stereo not drawn) returned Autofluor counter 16729*, BoNT-F LC inh -3.3, Anthrax LF inh2 -4.8, SSB-PriA inh -13.1 and BoNT A protease -0.2.
O=C(Nc1nccs1)c1ccc(NC(=O)c2ccco2)cc1 was read as Autofluor counter 17273*, BoNT-F LC inh -6.3, Anthrax LF inh2 -4.1, SSB-PriA inh -8.7 and BoNT A protease -2.1.
For COc1ccc(-c2nnc(-c3cccnc3)o2)cc1OC the results were Autofluor counter 24717*, BoNT-F LC inh -9.3, Anthrax LF inh2 -1.6, SSB-PriA inh 1.9 and BoNT A protease -7.2.
For CCn1nc(NS(=O)(=O)c2ccccc2)c2cc3cccc(C)c3nc21 the results were Autofluor counter 19546*, BoNT-F LC inh 0.8, Anthrax LF inh2 -8.4, SSB-PriA inh -11.2 and BoNT A protease inconclusive.
For O=C(c1cccs1)N1CCN(C2CCCCC2)CC1 the results were Autofluor counter 20556*, BoNT-F LC inh 3.8, Anthrax LF inh2 -3.6, SSB-PriA inh -1.4 and BoNT A protease inconclusive.
`CC(C)(Oc1ccc(Cl)cc1)C(=O)Nc1c2c(nn1-c1ccc(F)cc1)CS(=O)(=O)C2` gave SSB-PriA inh -6.0.
Screening Cc1cc(Nc2ccccc2)nc(-c2ccccc2O)n1 returned Autofluor counter 4866, BoNT-F LC inh -11.4, Anthrax LF inh2 1.9, SSB-PriA inh -25.1 and BoNT A protease -0.7.
For CC(=O)c1cccc(NC(=O)c2cc(-c3ccc(F)cc3)on2)c1 the results were Autofluor counter 19126*, BoNT-F LC inh 6.5, Anthrax LF inh2 -0.6, SSB-PriA inh -10.2 and BoNT A protease 5.9.
Screening COC(=O)C1=CN(CC2CCCO2)C=C(C(=O)OC)C1c1cccc(O)c1 (stereo not drawn) returned Autofluor counter 3793, BoNT-F LC inh 1.5, Anthrax LF inh2 0.4, SSB-PriA inh -20.9 and BoNT A protease -0.4.
`COc1ccc(NC(=O)Cn2nc(-c3ccc(Cl)cc3)c3sc(C)nc3c2=O)cc1OC` gave SSB-PriA inh 12.0.
O=C(c1ccc2ccccc2n1)N1CCC(c2ccsc2)CC1 was read as SSB-PriA inh -7.0.
Screening Cc1onc(-c2ccccc2Cl)c1C(=O)Nc1nnc(-c2cccs2)o1 returned SSB-PriA inh 38.0*.
`Cc1ccc2c(c1)c(/C=C/c1cc[n+](C)cc1)c(C)n2C` gave Autofluor counter 20045*, BoNT-F LC inh -19.3, Anthrax LF inh2 -4.5, SSB-PriA inh 5.5 and BoNT A protease -24.4.
`COC(=O)Cc1cc(=O)[nH]c(/N=C(\N)Nc2ccccc2)n1` gave Autofluor counter 21352*, BoNT-F LC inh 5.5, Anthrax LF inh2 -0.9 and BoNT A protease 4.3.
For C(=C\CSc1ncn[nH]1)/CSc1ncn[nH]1 the results were Autofluor counter 20380*, BoNT-F LC inh 8.1, Anthrax LF inh2 -1.3, SSB-PriA inh -0.9 and BoNT A protease 4.2.
Screening Cn1c(=O)c2c(nc(SCCN3CCOCC3)n2Cc2cccc3ccccc23)n(C)c1=O returned Autofluor counter 19656*, BoNT-F LC inh -0.1, Anthrax LF inh2 -5.1, SSB-PriA inh 5.5 and BoNT A protease 0.1.
For O=C(Nc1ccccc1C(F)(F)F)N1CC(c2nc(-c3ccsc3)no2)C1 the results were SSB-PriA inh -3.0.
COc1cc(-c2noc(CN3C(=O)COc4ccc(C)cc43)n2)cc(OC)c1OC was read as SSB-PriA inh -9.0.
Screening O=C(CN1CCCc2ccccc21)NC(=O)NCc1ccco1 returned Autofluor counter 17200*, BoNT-F LC inh -3.4, Anthrax LF inh2 -4.3, SSB-PriA inh -15.8 and BoNT A protease -1.0.
Screening COc1ccc(N(CC(=O)Nc2ccc(C)cn2)S(=O)(=O)c2c(C)noc2C)cc1 returned Autofluor counter 17199*, BoNT-F LC inh -6.0, Anthrax LF inh2 -2.3, SSB-PriA inh 3.2 and BoNT A protease -2.7.
Screening O=C(NCc1ccc2c(c1)OCO2)C(=O)Nc1c2c(nn1-c1ccc(F)cc1)CS(=O)(=O)C2 returned SSB-PriA inh -14.0.
`O=C(CCc1ccccc1F)NCC(O)c1ccc2c(c1)CCO2` (stereo not drawn) gave SSB-PriA inh 2.0.
